This is part of a sample that, as a whole, favours compounds with a hit. Of some 83,000 tested, about 20% had one in any assay.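 In brief: 96-well plates, 48 h treatment, single concentration, percent growth endpoint.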 Values without a mark were called inactive. Calls of active or inactive are those of the source. Rule for the calls: active = growth percent below 10; inactive = the rest.
Legend:
Experiment in all cases: NCI-60 one-dose screen, 48 h (100 = growth as untreated, 0 = no growth, -100 = all killed)
Conditions in all cases: 10 µM unless noted
HCT-15 colon = system: HCT-15 colon
HT29 colon = system: HT29 colon
SNB-75 CNS = system: SNB-75 CNS
SNB-19 CNS = system: SNB-19 CNS
U251 CNS = system: U251 CNS
PC-3 prostate = system: PC-3 prostate
SK-MEL-5 melanoma = system: SK-MEL-5 melanoma
UACC-62 melanoma = system: UACC-62 melanoma
SK-MEL-28 melanoma = system: SK-MEL-28 melanoma

Compound	growth (HCT-15 colon)	growth (HT29 colon)	growth (SNB-75 CNS)	growth (SNB-19 CNS)	growth (U251 CNS)	growth (PC-3 prostate)	growth (SK-MEL-5 melanoma)	growth (UACC-62 melanoma)	growth (SK-MEL-28 melanoma)
O=C(/C=C/Nc1ccc(Cl)cc1)c1ccc2c(c1)Nc1ccccc1S2	67.1%	28.7%	-24.4% (active)	9.53% (active)	31.5%	29.8%	71.3%	32%	65.9%
Cc1cc2c(cc1Cl)C(=O)/C(=C/c1ccccc1)O2	13.3%	38.6%	52.5%	34.6%	8.18% (active)	29.8%	-75.4% (active)	29.3%	49.9%
COc1ccc(C2=NN(C(C)=O)C(c3ccc(OCc4ccc(Cl)cc4)c(OC)c3)C2)cc1OC (configuration not stated)	27.9%	40.1%	61.3%	51.4%	46.8%	23.6%	-9.52% (active)	34%	56.8%
COc1cc2c(c(OC)c1OC)C(=O)CC(c1cccc(NC(=O)c3cc(N)ccc3Cl)c1)O2 (configuration not stated)	22.3%	79.9%	43.7%	77.4%	65.6%	47.3%	35.8%	61.7%	56.8%
CSc1ccccc1NC(=O)c1ccc2nnn(/C(C#N)=C/c3ccccn3)c2c1	-79.9% (active)	-92.1% (active)	67.9%	0.0552% (active)	-90.9% (active)	-71% (active)	-98.9% (active)	-98.8% (active)	-99.2% (active)
O=C(O)c1cccc(-c2ccc(/C=N/NC(=O)c3[nH]c4ccc(Br)cc4c3-c3ccccc3)o2)c1	70.4%	107%	57.8%	30.7%	34.7%	86.4%	84.2%	35.5%	53.2%
COc1ccc([C@H](C)Nc2nc(Cl)nc3ccccc23)cc1	56.1%	28.8%	93.4%	60.6%	74.2%	77.1%	5.57% (active)	47.8%	59.9%
O=S(=O)(Nc1cccc(-n2cnc3cc(-c4ccc(O)cc4)ccc32)c1)C1CC1	27.2%	16.7%	-22.3% (active)	37.7%	17.6%	40%	12.6%	34.5%	43.6%
N#Cc1c(-c2ccc(Br)cc2)nc2n[nH]c(-c3ccc(Br)cc3)c2c1-c1ccc(F)cc1	98.6%	87.9%	94.5%	102%	96.7%	89%	95.1%	87%	102%
CC1=C(C(=O)OCc2ccccc2)C(c2c(O)cc(O)cc2O)n2c(nc3ccccc32)N1 (configuration not stated)	39%	38.7%	13%	59.7%	42.7%	49.2%	53%	14.7%	60.2%
C(=C\c1cc(/C=C/c2ccccc2)c2ccccc2n1)/c1ccccc1	29.2%	86%	115%	97.7%	62.3%	78.2%	81.7%	93.4%	114%
CC(=O)Nc1cccc(Nc2nc(N[C@H]3CCCc4ccccc43)c3ccccc3n2)c1	97.5%	104%	90.6%	96.9%	105%	115%	105%	92%	104%
O=C(COc1ccc(NC(=O)Nc2ccc(Cl)c(Cl)c2)cc1)N=Nc1c(O)[nH]c2ccc([N+](=O)[O-])cc12	88.5%	81.6%	66.2%	67%	19.4%	71.6%	90.7%	85.6%	57.6%
O=C(COc1ccc(NC(=O)Nc2ccc(Cl)c(Cl)c2)cc1)N=Nc1c(O)[nH]c2ccc(Br)cc12	27%	-46.2% (active)	7.51% (active)	-5.58% (active)	-84.7% (active)	-16.6% (active)	-89% (active)	-35.5% (active)	-77% (active)
CSc1ccc(C(=O)Nc2ccc3nnn(/C(C#N)=C/c4ccccn4)c3c2)cc1	-41.8% (active)	-86.6% (active)	55.9%	-3.44% (active)	-78.2% (active)	7.72% (active)	-57.2% (active)	-51.3% (active)	-50.2% (active)
Cc1c(C(=O)NNC(=O)c2ccc(Cl)cc2)nnn1-c1ccc(Cl)cc1	93.5%	92.3%	83.6%	95.1%	99.8%	95.4%	99.5%	86.1%	94%
CCOC(=O)C1=C(N)N(c2ccccc2)C2=C(C(=O)CC(C)(C)C2)C1c1ccc(Cl)cc1Cl (configuration not stated)	14%	35%	41.2%	28.1%	27.6%	9.99% (active)	-1.66% (active)	27.2%	51.3%
CC(=O)Nc1cccc(-c2nc3cc(-c4ccc(O)cc4)ccc3n2C)c1	41.6%	62.6%	62.5%	51.2%	58.7%	47.9%	-9.75% (active)	15.7%	27.3%
CSc1ccc(NC(=O)c2ccc3nnn(/C(C#N)=C/c4ccccn4)c3c2)cc1	-66.3% (active)	-89.2% (active)	63.2%	-73.1% (active)	-81.6% (active)	-20.1% (active)	-99.7% (active)	-65.9% (active)	-72.6% (active)
CCOC(=O)COc1c(OC)c(OC)cc2oc(-c3cccc(C(=O)Nc4ccc(Cl)cc4)c3)cc(=O)c12	21.5%	22.9%	34.6%	62.3%	39.9%	41.1%	22.3%	55.1%	68.6%
N#Cc1cnn(C(=O)c2ccccc2Br)c1NC(=O)c1ccc(Br)cc1Cl	101%	104%	106%	97.2%	93.3%	103%	98.6%	101%	103%
COc1ccc2[nH]c(O)c(N=NC(=O)COc3ccc(NC(=O)Nc4ccccc4)cc3)c2c1	108%	52.4%	31.6%	14.6%	-4.75% (active)	40.5%	69.7%	10.1%	8.57% (active)
N#Cc1c(-c2ccc(Cl)cc2)nc2n[nH]c(-c3ccc(Cl)cc3)c2c1-c1ccc(C(F)(F)F)cc1	-47.2% (active)	0.823% (active)	-17.5% (active)	11.3%	-33.6% (active)	8.27% (active)	-84% (active)	-58.6% (active)	1.54% (active)
CC(C)CCNC(=O)N/C(N)=N/c1nc2ccccc2s1	48.4%	68.8%	82.2%	58.4%	67.4%	62.6%	15.8%	59.2%	81.3%
Cc1c(C(=O)NNC(=O)c2ccc(Cl)cc2)nnn1-c1ccc(Br)cc1	98.3%	96.4%	90.6%	97%	112%	99.9%	97.7%	90.5%	95.7%
COc1ccc2oc3c4[nH]c5ccccc5c4c4c(c3c2c1)C(=O)N(C(=O)OC(C)(C)C)C4=O	-23.2% (active)	-32% (active)	-3.78% (active)	11.8%	4.43% (active)	-12.9% (active)	-99.3% (active)	-77.3% (active)	-45.5% (active)
COc1cc(-c2nc3cc(Cl)c(Cl)cc3[nH]2)ccc1OCc1nnc(-c2cccs2)o1	25.8%	58.2%	114%	65.8%	71.1%	50%	44.6%	21.3%	31.4%
O=C(O)c1cccc(-c2ccc(/C=N/NC(=O)c3[nH]c4ccc(Br)cc4c3-c3ccccc3)s2)c1	17.4%	69%	29.6%	26.2%	27%	56.9%	30.1%	19.5%	44.2%

Reference: PubChem BioAssay (NCI)
